# Source: PMC8384837, “Expanding the binding specificity for RNA recognition by a PUF domain”
# Assays:
# Test in all cases: yeast three-hybrid, YBZ-1, SC-Leu-His + 0.5 mM 3-AT, 4 days
# Conditions in all cases: tags: N-Gal4 AD-HA kept; label: inside an RPR1-promoter hybrid RNA with tandem MS2 sites; ssRNA
# [1] = molecular target: PUM1 PUF domain R5-RRN (Homo sapiens, UniProt Q14671 828-1176, C1007R;Q1011N)
# How it was run: (§1)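 Repeat regions from input (SC-Leu) and selection (SC-Leu-His + 0.5 mM 3-AT) plates were PCR-amplified and Illumina-sequenced after four days of growth. The cells were strain YBZ-1 with a LexA–MS2 coat fusion and a HIS3 reporter, co-expressing Pumilio-1 PUF domain libraries and matching RNA elements from a centromeric plasmid. The interaction score is the log change in variant frequency from input to selection, taken in log2 with a pseudocount of 1 for absent variants.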
# [2] = molecular target: PUM1 PUF domain R5-RFN (Homo sapiens, UniProt Q14671 828-1176, C1007R;R1008F;Q1011N)
# How it was run: as §1
# [3] = molecular target: PUM1 PUF domain R5-ARR (Homo sapiens, UniProt Q14671 828-1176, C1007A;Q1011R)
# How it was run: as §1
# [4] = molecular target: PUM1 PUF domain R3-TCE (Homo sapiens, UniProt Q14671 828-1176, C935T;R936C;Q939E)
# How it was run: as §1
# [5] = molecular target: PUM1 PUF domain R3-GFG (Homo sapiens, UniProt Q14671 828-1176, C935G;R936F;Q939G)
# How it was run: as §1
# [6] = molecular target: PUM1 PUF domain R3-TWD (Homo sapiens, UniProt Q14671 828-1176, C935T;R936W;Q939D)
# How it was run: as §1
# [7] = molecular target: PUM1 PUF domain R3-WWS (Homo sapiens, UniProt Q14671 828-1176, C935W;R936W;Q939S)
# How it was run: as §1
# [8] = molecular target: PUM1 PUF domain R8-HHP (Homo sapiens, UniProt Q14671 828-1176, N1122H;Y1123H;Q1126P)
# How it was run: as §1
# [9] = molecular target: PUM1 PUF domain R3-GRF (Homo sapiens, UniProt Q14671 828-1176, C935G;Q939F)
# How it was run: as §1
# [10] = molecular target: PUM1 PUF domain R3-GPS (Homo sapiens, UniProt Q14671 828-1176, C935G;R936P;Q939S)
# How it was run: as §1
# [11] = molecular target: PUM1 PUF domain R4-SMT (Homo sapiens, UniProt Q14671 828-1176, N971S;H972M;Q975T)
# How it was run: as §1
# [12] = molecular target: PUM1 PUF domain R8-PFK (Homo sapiens, UniProt Q14671 828-1176, N1122P;Y1123F;Q1126K)
# How it was run: as §1
# [13] = molecular target: PUM1 PUF domain R8-WFR (Homo sapiens, UniProt Q14671 828-1176, N1122W;Y1123F;Q1126R)
# How it was run: as §1
# [14] = molecular target: PUM1 PUF domain R4-EHT (Homo sapiens, UniProt Q14671 828-1176, N971E;Q975T)
# How it was run: as §1
# [15] = molecular target: PUM1 PUF domain R5-GWY (Homo sapiens, UniProt Q14671 828-1176, C1007G;R1008W;Q1011Y)
# How it was run: as §1
# [16] = molecular target: PUM1 PUF domain R3-NPR (Homo sapiens, UniProt Q14671 828-1176, C935N;R936P;Q939R)
# How it was run: as §1
# [17] = molecular target: PUM1 PUF domain R3-RSD (Homo sapiens, UniProt Q14671 828-1176, C935R;R936S;Q939D)
# How it was run: as §1
# [18] = molecular target: PUM1 PUF domain R1-RKM (Homo sapiens, UniProt Q14671 828-1176, S863R;R864K;Q867M)
# How it was run: as §1
# [19] = molecular target: PUM1 PUF domain R1-NYV (Homo sapiens, UniProt Q14671 828-1176, S863N;R864Y;Q867V)
# How it was run: as §1
# [20] = molecular target: PUM1 PUF domain R7-KGV (Homo sapiens, UniProt Q14671 828-1176, S1079K;N1080G;E1083V)
# How it was run: as §1
# Chain of PUM1 PUF domain R5-RRN (Q14671 828-1176 C1007R/Q1011N): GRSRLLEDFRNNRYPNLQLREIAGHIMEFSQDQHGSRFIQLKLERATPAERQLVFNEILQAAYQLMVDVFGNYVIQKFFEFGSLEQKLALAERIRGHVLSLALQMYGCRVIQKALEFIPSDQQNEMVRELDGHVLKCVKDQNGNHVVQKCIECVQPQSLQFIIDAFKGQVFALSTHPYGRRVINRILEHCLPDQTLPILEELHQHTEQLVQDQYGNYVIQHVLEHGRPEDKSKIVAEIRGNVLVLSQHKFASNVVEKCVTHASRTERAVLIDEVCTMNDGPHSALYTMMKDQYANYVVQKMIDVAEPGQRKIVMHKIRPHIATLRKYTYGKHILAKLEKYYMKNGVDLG
# Chain of PUM1 PUF domain R3-GRF (Q14671 828-1176 C935G/Q939F): as the sequence (Q14671 828-1176 C1007R/Q1011N) above, with C108G, Q112F, R180C, N184Q counted along it
# Chain of PUM1 PUF domain R8-PFK (Q14671 828-1176 N1122P/Y1123F/Q1126K): as the sequence (Q14671 828-1176 C1007R/Q1011N) above, with R180C, N184Q, N295P, Y296F, Q299K counted along it
# Chain of PUM1 PUF domain R3-GFG (Q14671 828-1176 C935G/R936F/Q939G): as the sequence (Q14671 828-1176 C1007R/Q1011N) above, with C108G, R109F, Q112G, R180C, N184Q counted along it
# Chain of PUM1 PUF domain R3-GPS (Q14671 828-1176 C935G/R936P/Q939S): as the sequence (Q14671 828-1176 C1007R/Q1011N) above, with C108G, R109P, Q112S, R180C, N184Q counted along it
# Chain of PUM1 PUF domain R3-WWS (Q14671 828-1176 C935W/R936W/Q939S): as the sequence (Q14671 828-1176 C1007R/Q1011N) above, with C108W, R109W, Q112S, R180C, N184Q counted along it
# Chain of PUM1 PUF domain R5-RFN (Q14671 828-1176 C1007R/R1008F/Q1011N): as the sequence (Q14671 828-1176 C1007R/Q1011N) above, with R181F counted along it
# Chain of PUM1 PUF domain R8-WFR (Q14671 828-1176 N1122W/Y1123F/Q1126R): as the sequence (Q14671 828-1176 C1007R/Q1011N) above, with R180C, N184Q, N295W, Y296F, Q299R counted along it
# Chain of PUM1 PUF domain R4-SMT (Q14671 828-1176 N971S/H972M/Q975T): as the sequence (Q14671 828-1176 C1007R/Q1011N) above, with N144S, H145M, Q148T, R180C, N184Q counted along it
# Chain of PUM1 PUF domain R5-ARR (Q14671 828-1176 C1007A/Q1011R): as the sequence (Q14671 828-1176 C1007R/Q1011N) above, with R180A, N184R counted along it
# Chain of PUM1 PUF domain R7-KGV (Q14671 828-1176 S1079K/N1080G/E1083V): as the sequence (Q14671 828-1176 C1007R/Q1011N) above, with R180C, N184Q, S252K, N253G, E256V counted along it
# Chain of PUM1 PUF domain R3-NPR (Q14671 828-1176 C935N/R936P/Q939R): as the sequence (Q14671 828-1176 C1007R/Q1011N) above, with C108N, R109P, Q112R, R180C, N184Q counted along it
# Chain of PUM1 PUF domain R3-RSD (Q14671 828-1176 C935R/R936S/Q939D): as the sequence (Q14671 828-1176 C1007R/Q1011N) above, with C108R, R109S, Q112D, R180C, N184Q counted along it
# Chain of PUM1 PUF domain R3-TWD (Q14671 828-1176 C935T/R936W/Q939D): as the sequence (Q14671 828-1176 C1007R/Q1011N) above, with C108T, R109W, Q112D, R180C, N184Q counted along it
# Chain of PUM1 PUF domain R3-TCE (Q14671 828-1176 C935T/R936C/Q939E): as the sequence (Q14671 828-1176 C1007R/Q1011N) above, with C108T, R109C, Q112E, R180C, N184Q counted along it
# Chain of PUM1 PUF domain R4-EHT (Q14671 828-1176 N971E/Q975T): as the sequence (Q14671 828-1176 C1007R/Q1011N) above, with N144E, Q148T, R180C, N184Q counted along it
# Chain of PUM1 PUF domain R5-GWY (Q14671 828-1176 C1007G/R1008W/Q1011Y): as the sequence (Q14671 828-1176 C1007R/Q1011N) above, with R180G, R181W, N184Y counted along it
# Chain of PUM1 PUF domain R1-RKM (Q14671 828-1176 S863R/R864K/Q867M): as the sequence (Q14671 828-1176 C1007R/Q1011N) above, with S36R, R37K, Q40M, R180C, N184Q counted along it
# Chain of PUM1 PUF domain R1-NYV (Q14671 828-1176 S863N/R864Y/Q867V): as the sequence (Q14671 828-1176 C1007R/Q1011N) above, with S36N, R37Y, Q40V, R180C, N184Q counted along it
# Chain of PUM1 PUF domain R8-HHP (Q14671 828-1176 N1122H/Y1123H/Q1126P): as the sequence (Q14671 828-1176 C1007R/Q1011N) above, with R180C, N184Q, N295H, Y296H, Q299P counted along it
sequence,measurement,setting,value
GGCUAGAACUAGUGGAUCCCCCGGCGCCCGGCGGCUCGAGCCCGGGUAAGUGUUAAUAGUCUGCAUGCCGCCGGGCGCCAUGCCUGCAGGUCGACUCUAGAAAACAUG,binding signal,[1],3.66 log2 enrichment (interaction score)
same,binding signal,[2],3.08 log2 enrichment (interaction score)
GGCUAGAACUAGUGGAUCCCCCGGCGCCCGGCGGCUCGAGCCCGGGUAAGUGUCAAUAGUCUGCAUGCCGCCGGGCGCCAUGCCUGCAGGUCGACUCUAGAAAACAUG,binding signal,[1],4.4 log2 enrichment (interaction score)
same,binding signal,[3],4.7 log2 enrichment (interaction score)
GGCUAGAACUAGUGGAUCCCCCGGCGCCCGGCGGCUCGAGCCCGGGUAAGUGUAAGUAGUCUGCAUGCCGCCGGGCGCCAUGCCUGCAGGUCGACUCUAGAAAACAUG,binding signal,[4],5.59 log2 enrichment (interaction score)
same,binding signal,[5],1.23 log2 enrichment (interaction score)
same,binding signal,[6],2.42 log2 enrichment (interaction score)
same,binding signal,[7],5.24 log2 enrichment (interaction score)
GGCUAGAACUAGUGGAUCCCCCGGCGCCCGGCGGCUCGAGCCCGGGUAAGGGUAAAUAGUCUGCAUGCCGCCGGGCGCCAUGCCUGCAGGUCGACUCUAGAAAACAUG,binding signal,[8],2.56 log2 enrichment (interaction score)
GGCUAGAACUAGUGGAUCCCCCGGCGCCCGGCGGCUCGAGCCCGGGUAAGUGUAAAUAGUCUGCAUGCCGCCGGGCGCCAUGCCUGCAGGUCGACUCUAGAAAACAUG,binding signal,[1],2.02 log2 enrichment (interaction score)
same,binding signal,[9],4.89 log2 enrichment (interaction score)
same,binding signal,[3],4.33 log2 enrichment (interaction score)
same,binding signal,[5],3.47 log2 enrichment (interaction score)
same,binding signal,[10],2.12 log2 enrichment (interaction score)
same,binding signal,[11],1.34 log2 enrichment (interaction score)
same,binding signal,[12],5.15 log2 enrichment (interaction score)
same,binding signal,[7],2.73 log2 enrichment (interaction score)
same,binding signal,[13],4.29 log2 enrichment (interaction score)
GGCUAGAACUAGUGGAUCCCCCGGCGCCCGGCGGCUCGAGCCCGGGUAAGUGUAUAUAGUCUGCAUGCCGCCGGGCGCCAUGCCUGCAGGUCGACUCUAGAAAACAUG,binding signal,[11],5.3 log2 enrichment (interaction score)
same,binding signal,[14],2.46 log2 enrichment (interaction score)
GGCUAGAACUAGUGGAUCCCCCGGCGCCCGGCGGCUCGAGCCCGGGUAAGUGUGAAUAGUCUGCAUGCCGCCGGGCGCCAUGCCUGCAGGUCGACUCUAGAAAACAUG,binding signal,[1],1.8 log2 enrichment (interaction score)
same,binding signal,[2],3.16 log2 enrichment (interaction score)
same,binding signal,[15],2.71 log2 enrichment (interaction score)
GGCUAGAACUAGUGGAUCCCCCGGCGCCCGGCGGCUCGAGCCCGGGUAAGUGUAAUUAGUCUGCAUGCCGCCGGGCGCCAUGCCUGCAGGUCGACUCUAGAAAACAUG,binding signal,[9],0.84 log2 enrichment (interaction score)
same,binding signal,[10],1.97 log2 enrichment (interaction score)
same,binding signal,[16],2.25 log2 enrichment (interaction score)
same,binding signal,[17],3.6 log2 enrichment (interaction score)
GGCUAGAACUAGUGGAUCCCCCGGCGCCCGGCGGCUCGAGCCCGGGUAAGUGUAAAUUGUCUGCAUGCCGCCGGGCGCCAUGCCUGCAGGUCGACUCUAGAAAACAUG,binding signal,[18],3.28 log2 enrichment (interaction score)
same,binding signal,[19],3.91 log2 enrichment (interaction score)
GGCUAGAACUAGUGGAUCCCCCGGCGCCCGGCGGCUCGAGCCCGGGUAAGCGUAAAUAGUCUGCAUGCCGCCGGGCGCCAUGCCUGCAGGUCGACUCUAGAAAACAUG,binding signal,[12],4.13 log2 enrichment (interaction score)
same,binding signal,[13],4.73 log2 enrichment (interaction score)
GGCUAGAACUAGUGGAUCCCCCGGCGCCCGGCGGCUCGAGCCCGGGUAAGUUUAAAUAGUCUGCAUGCCGCCGGGCGCCAUGCCUGCAGGUCGACUCUAGAAAACAUG,binding signal,[20],3.27 log2 enrichment (interaction score)
